ELG1 genotox – genotoxicity induction in ELG1-luciferase HEK293T cells | HEK293T ELG1-luciferase reporter, luminescence, 16 h | Potency, µM (series often up to 46 µM), usual class: activators | 330,000 tested, 1.3% active; also: nearly all actives have a fitted effect of over 60% in size
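Step 1: seed 2,000 HEK293T ELG1-luciferase cells per well. Step 2: add compound or DMSO, incubate 16 hr at 37 °C. Step 3: ONE-Glo, 30 min at room temperature, read luminescence.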
FLuc modulator – inhibits or activates purified firefly luciferase, miR-21 counter-screen | purified FLuc, Km substrates, luminescence inhibition | Potency, µM (titrated, usually from 57.5 µM), hits mostly inhibitors | 360,000 tested, 6.9% active; also: nearly all actives have a fitted effect of over 55% in size
Target sequence (P08659 whole entry, looked up): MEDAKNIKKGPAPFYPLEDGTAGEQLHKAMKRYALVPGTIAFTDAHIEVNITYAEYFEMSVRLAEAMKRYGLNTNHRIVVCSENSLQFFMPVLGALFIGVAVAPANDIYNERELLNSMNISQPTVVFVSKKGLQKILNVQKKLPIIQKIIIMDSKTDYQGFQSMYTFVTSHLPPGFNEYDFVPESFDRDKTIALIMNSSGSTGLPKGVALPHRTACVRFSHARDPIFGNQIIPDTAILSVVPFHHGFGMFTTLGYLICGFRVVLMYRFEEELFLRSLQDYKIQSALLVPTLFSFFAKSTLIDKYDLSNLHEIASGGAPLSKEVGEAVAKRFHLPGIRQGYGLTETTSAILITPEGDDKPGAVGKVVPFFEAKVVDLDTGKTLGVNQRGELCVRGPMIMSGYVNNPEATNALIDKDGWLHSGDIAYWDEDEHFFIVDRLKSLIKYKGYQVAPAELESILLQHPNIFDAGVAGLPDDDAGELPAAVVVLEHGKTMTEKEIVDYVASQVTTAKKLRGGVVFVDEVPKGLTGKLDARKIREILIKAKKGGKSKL
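Purified P. pyralis luciferase, 10 nM final, with Km-level 10 uM D-luciferin and 10 uM ATP in 50 mM Tris acetate pH 7.5, 10 mM Mg acetate, 0.01% Tween-20, 0.05% BSA; 6-point qHTS titration about 60 µM downward; luminescence read.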
NPC1 promoter act – activates the NPC1 promoter. 320,000 tested, 2.4% active. Huh7 NPC1 promoter luciferase reporter, 24 h. Potency, µM (highest dose often 9.22 µM), actives largely listed as activators; also: nearly all actives have a fitted effect of over 60% in size
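Readout is luciferase luminescence, reflecting NPC1 promoter activation in stably transfected Huh7 cells after 24 h compound exposure at 37 °C in reduced-serum medium with 10% FBS.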
ELG1 repair inh – inhibitors of ELG1-dependent DNA repair in HEK293T cells; Potency, µM (top dose mostly 46.1 µM), hits mostly inhibitors; 330,000 tested, 2.3% active; HEK293T ELG1-luciferase reporter, luminescence, 16 h; DNA damage induced by 5-fluorouridine; AID 504467; also: nearly all actives have a fitted effect of over 55% in size
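Reporter activity after DNA damage by 5-fluorouridine is monitored. Compound-treated cells incubate 16 hr at 37 °C, then ONE-Glo is added for 30 min before luminescence reading.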
SMN2 splice up – increases expression of the SMN2 splice variant; HEK293 SMN2-luciferase splicing reporter, luminescence, 30-36 h; Potency, µM (doses to about 46.1 µM), actives largely listed as activators; 210,000 tested, 2.8% active; AID 1458; also: nearly all actives have a fitted effect of over 55% in size
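HEK293 cells carry an SMN2 minigene-luciferase reporter in which exon 7 inclusion puts luciferase in frame. Cells were seeded at 2000 cells/well, attached for 10-12 hours, then exposed to compounds for 30-36 hours at 37C before ONE-Glo luminescence.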
Rab9 promoter act – Rab9 promoter activation | Huh7 Rab9 promoter-luciferase reporter, luminescence, 24 h | Potency, µM (highest dose often 9.22 µM), most hits filed as activators | 320,000 tested, 2.8% active; also: nearly all actives have a fitted effect of over 60% in size
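Huh7 reporter line, Rab9 promoter upstream of luciferase. Compound exposure 24 h at 37 °C in reduced-serum medium with 10% FBS. Read-out: luminescence.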
Hits are given with their value; – = inactive; ? = inconclusive; · = no result shown; [ ] = dose if it differs, or a comment. Sampled rows, rich in hits. Any-hit rate of the full collection: about 9.3%. Calls follow the shape of the dose curve; as a rule, active = well fitted curve in the direction sought with a large enough effect; inconclusive = small, poorly fitted or top-dose-only effect, or another doubt; inactive = no such curve, though single readings can be large; an effect the other way counts as inactive or inconclusive.

SMILES	ELG1 genotox	FLuc modulator	NPC1 promoter act	ELG1 repair inh	SMN2 splice up	Rab9 promoter act
Cc1cc(OC(C)C(=O)N(Cc2ccc(N(C)C)cc2)Cc2ccco2)ccc1Cl (configuration not stated)	·	?	·	·	–	·
CCCCC(=O)Nc1nnc(SCC(=O)Nc2ccc(OC)cc2)s1	?	–	–	–	·	–
OC(c1ccc(Cl)cc1)C(O)c1nc2ccccc2[nH]1 (configuration not stated)	–	–	–	–	–	–
c1ccc(CCSc2ncnc3nc[nH]c23)cc1	–	15µM	?	–	–	?
COC(=O)C1=C(C)NC(=O)/C1=C\c1cc(C)n(-c2ccccc2F)c1C	–	12µM	–	?	25µM	–
Nc1nc(CN2CCN(c3ccc(F)cc3)CC2)nc(N2CCCc3ccccc32)n1	–	–	–	–	–	–
COc1ccc(-c2nnc(SCC(=O)Nc3cccc(C)c3)s2)cc1	·	–	·	·	·	·
Cc1sc(NC(=O)c2ccc(Br)s2)c(C(N)=O)c1C	?	1.69µM	?	?	10µM	?
CC(=O)Oc1ccccc1/C=C/c1nc2ccccc2c(=O)o1	–	15µM	?	–	·	?
COc1ccc2cc(-c3cc(C(=O)O)c4ccccc4n3)ccc2c1	?	0.067µM	0.11µM	?	?	?
O=C(Nc1cccc(F)c1)N1CC2(CCN(C(=O)c3ccco3)CC2)C1	·	·	·	·	–	·
C/C=C/c1ccccc1OCc1ccc(C(=O)O)o1	–	–	–	–	·	–
COc1ccc(N2CC(C(=O)OCC(=O)Nc3cccc(C)c3)CC2=O)cc1 (configuration not stated)	–	–	–	–	·	–
COc1cc(C(=O)Nc2cc(C)ccn2)cc(OC)c1OC	–	–	–	–	–	–
CCN(CC)C(=O)c1ccc(CS(=O)(=O)Cc2ccccc2)cc1	–	–	–	–	·	–
Cc1ccc(OC(=O)c2sc3ncn(C)c(=O)c3c2C)cc1	–	?	2.82µM	?	–	2.82µM
Cc1cc(NS(=O)(=O)c2ccc(NC(=O)COc3ccc(C#N)cc3)cc2)nc(C)n1	–	·	·	–	·	·
COc1ccc(-c2ccc3ccccc3n2)cc1OC	4.1µM	11µM	2.2µM	?	14µM	2µM
NNc1nnc2c3cc(F)ccc3n(Cc3ccccc3)c2n1	–	–	–	9.2µM	·	–
CSCc1nc2sc(C(=O)Nc3nc(C)cs3)c(C)c2c(=O)[nH]1	–	?	?	?	11.2µM	3.16µM
CN(C(=O)COc1ccc(Cl)cc1Cl)C1(C)CCS(=O)(=O)C1 (configuration not stated)	–	–	–	–	·	–
CC(C)OCC(O)CN1CCN(CCN2C(=O)c3cccc4cccc(c34)C2=O)CC1 (configuration not stated)	–	–	–	–	·	–
O=C(Nc1ccccc1)Nc1nncs1	–	?	–	–	–	–
COc1ccc(NS(=O)(=O)c2ccc(C)c(C(=O)N3CCCCCCC3)c2)cc1	–	–	–	–	·	–
N/C(=N\OC(=O)c1ccc([N+](=O)[O-])cc1Cl)c1ccccn1	0.33µM	0.12µM	?	?	·	0.32µM
SMILES	ELG1 genotox	FLuc modulator	NPC1 promoter act	ELG1 repair inh	SMN2 splice up	Rab9 promoter act
Cc1ccc(-c2nc3ccc(NS(=O)(=O)c4ccccc4)cc3[nH]2)o1	?	12µM	4µM	?	?	?
O=C(/C=C/c1ccccc1Cl)NNC(=O)c1cccs1	–	?	–	–	–	–
CC1CCCCN1C(=O)c1c(Cl)cnn1C (configuration not stated)	–	–	–	–	·	–
CC(C)=CC(=O)Nc1nnc(C(C)C)s1	?	12µM	3.16µM	?	11.2µM	2.51µM
Brc1ccsc1-c1csc(-c2ccncc2)n1	?	?	–	?	·	–
O=C(CN1C(=O)c2ccccc2S1(=O)=O)c1ccc(OC(F)F)cc1	–	12µM	–	11.6µM	·	–
CC(=O)Nc1nc(-c2ccc3c(c2)CCO3)cs1	–	12µM	?	?	?	?
Clc1cc(Cl)c(OCc2nc(-c3ccccn3)no2)cc1Cl	?	1.3µM	1.1µM	?	11µM	0.71µM
Cc1cccc(S(=O)(=O)Nc2nc3ccccc3nc2NCc2ccc3c(c2)OCO3)c1	–	–	–	–	–	–
COCCCN1C(=O)C2C(C(=O)Nc3cc(C)cc(C)c3)C3C=CC2(O3)C1C(=O)NC1CCCCC1 (configuration not stated)	–	–	–	–	·	–
O=C(Nc1cccc(Cl)c1Cl)C1CCN(C(=O)c2cccs2)CC1	–	–	–	–	·	–
CCOc1ccc2[nH]c3c(N4CCN(C(=O)c5ccco5)CC4)ncnc3c2c1	–	?	–	–	·	–
Cc1ccc(NC(=O)C(=O)c2c(-c3ccccc3)cc3ccccn23)cc1S(=O)(=O)N1CCOCC1	–	–	–	9.2µM	–	–
Cc1sc(N)nc1-c1ccc2c(c1)OCCO2	–	?	–	–	·	–
O=C1c2ccccc2C(=O)N1CCCc1cn(C[C@H]2CC[C@H](Cn3cc(CCCN4C(=O)c5ccccc5C4=O)nn3)O2)nn1	–	·	·	8.2µM	·	·
CCc1ccc(-n2nc(CO)c(C(=O)NCCOC)n2)cc1	·	17µM	·	·	–	·
OC(COCc1ccccc1)CN1CCCCC1 (configuration not stated)	–[9.26 µM]	–	–	?	·	–
CNC(=O)CCc1nc(-c2ccc(C(C)(C)C)cc2)no1	–	4.78µM	?	?	–	–
CC(C)(C)c1ccc(/C=C/C(=O)Nc2ccc3c(c2)OCCO3)cc1	·	·	–	·	–	–
CCOc1ccc2nc(SCC3CC3(Cl)Cl)[nH]c2c1 (configuration not stated)	?	7.57µM	2.51µM	?	·	3.16µM
CC(=O)c1cccc(OCC(O)CNCCOc2ccc(C)cc2)c1 (configuration not stated)	–	–	–	–	·	–
O=C(CN1C(=O)c2ccccc2S1(=O)=O)c1ccccc1F	–	10.7µM	?	?	·	?
COc1ccccc1N1CCN(C(=O)c2ccc3c(c2)N(Cc2ccccc2)C(=O)c2ccccc2S3(=O)=O)CC1	·	–	·	·	–	·
CCCCCCCCCCCCCCC[C@@H](O)[C@H](CO)NC(=O)CCCCCCC	·	·	·	·	–	·
COc1cccc(NC(=O)/C=C/c2ccc([N+](=O)[O-])cc2)c1	–	6µM	?	?	·	?
Cc1c(-c2ccc(O)cc2)nc2nc(-c3ccccc3)c(-c3ccccc3)nn12	–	–	–	?	·	–
O=C(NCc1ccco1)C(=O)NCC1OCCN1S(=O)(=O)c1cc(F)ccc1F (configuration not stated)	–	–	–	–	·	–

Screening results deposited in PubChem BioAssay by National Center for Advancing Translational Sciences (NCATS).
